This is a sample that favours compounds with a hit; in the whole collection about 1.6% have one here.
KCNQ2 block: inhibitors of rat KCNQ2 potassium channel | 310,000 tested, 1.1% active | O88943 | CHO-K1 KCNQ2, FluxOR thallium flux, 20 min; active compounds read low | B-score at 10 µM;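 active means fluorescence ratio B-score at most minus 3 library SDs, with starting brightness B-score within 2 library SDs, cut at about -5.5 in these data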
KCNQ2 enhance: enhances the rat KCNQ2 potassium channel; O88943; CHO-K1 KCNQ2, FluxOR thallium flux fluorescence; active compounds read high; B-score at 10 µM; 310,000 tested, 0.54% active; AID 2239;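 active means fluorescence ratio B-score at least 3 SD of library B-scores, with initial fluorescence B-score within 3 of them, cut at about 5.3 in these data; same plate scores as AID 2156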;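 further: B-score of peak minus minimum over baseline fluorescence ratio after K+ and Tl+ stimulus; positive B-score means potentiation of KCNQ2 with more thallium influx and brighter signal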
Kir21 conf inh: confirmation of mouse Kir2.1 potassium channel inhibitors; shares compounds with KCNQ2 enhance; Kir2.1-expressing cells, FluxOR thallium flux fluorescence; active compounds read low; Tl flux remaining, % of negative control (active compounds read low), % at 10 µM; 2,300 tested, 41% active; AID 2032;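 active means Primary-screen hit whose thallium flux fell at least 3 control SD below untreated wells in both duplicates, with normal baseline fluorescence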;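 further: 0% = blank wells without stimulus and 100% = stimulated no-compound controls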
Target sequence (P35561 whole entry, looked up): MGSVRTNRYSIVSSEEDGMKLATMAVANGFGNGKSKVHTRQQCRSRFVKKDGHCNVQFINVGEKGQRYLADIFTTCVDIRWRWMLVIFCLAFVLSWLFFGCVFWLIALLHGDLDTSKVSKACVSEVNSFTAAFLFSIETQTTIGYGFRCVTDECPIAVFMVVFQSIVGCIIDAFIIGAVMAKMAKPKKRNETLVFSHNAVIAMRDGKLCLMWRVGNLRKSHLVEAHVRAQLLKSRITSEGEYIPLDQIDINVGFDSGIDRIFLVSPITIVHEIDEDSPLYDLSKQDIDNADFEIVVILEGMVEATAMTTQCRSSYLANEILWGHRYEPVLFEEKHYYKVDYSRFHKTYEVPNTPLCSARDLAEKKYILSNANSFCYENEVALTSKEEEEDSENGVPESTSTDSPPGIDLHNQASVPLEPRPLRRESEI
HEK293 ctr: counter-screen for Kir2.1 inhibitors: effect in parental HEK293 cells; shares compounds with KCNQ2 enhance; FluxOR thallium flux fluorescence; 0% = unstimulated blank wells; FluxOR signal as % of negative control (100 = no effect), % at 10 µM; 2,300 tested, 19% active;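 active means dye signal at least 3 control SD above or below untreated wells in both duplicates, raw fluorescence within 3, either direction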;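 further: percent is based on the flux ratio of peak minus minimum fluorescence over baseline F0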
CHO-K1 Tl ctr: counter-screen for KCNQ2 potentiators: effect in parental CHO-K1 cells | activity increase over 3SD of controls, % at 10 µM | shares compounds with KCNQ2 enhance | FluxOR thallium flux fluorescence; zero = vehicle mean+3SD, 100% = vehicle-minus-blank window | 1,200 tested, 43% active | AID 2282;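 active means signal rise of at least 3 SD above the untreated control mean, in both duplicate wells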;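 further: counter screen of KCNQ2 potentiator hits so any rise reflects channel-independent effects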
KCNQ1 sel pot: tests whether KCNQ2 potentiators also act on human KCNQ1. shares compounds with KCNQ2 enhance. CHO KCNQ1 stable, FluxOR thallium flux fluorescence; beyond 3SD, as % of vehicle-control signal. activation over 3SD threshold, % at 10 µM. 1,200 tested, 28% active. AID 2283;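 active means fluorescence ratio rise of at least 3 SD of vehicle wells above their mean, in both replicate wells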;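 further: 0% = vehicle mean plus 3 SD and 100% = vehicle minus unstimulated blank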
KCNQ2 pot conf: confirmation of rat KCNQ2 potassium channel potentiators. CHO-KCNQ2 cells, FluxOR thallium flux fluorescence. shares compounds with KCNQ2 enhance. potentiation, less the hit threshold, % at 10 µM. 1,200 tested, 68% active. AID 2287;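 active means fluorescence ratio rising 3 SD or more over the vehicle control mean in both replicates, plus primary screen hit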;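 further: peak minus minimum thallium fluorescence divided by baseline after K/Tl stimulus; 0% = vehicle mean plus 3 SD and 100% = vehicle minus unstimulated blank difference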
Kir21 spec: mouse Kir2.1 off-target activity of KCNQ2 potentiators; shares compounds with KCNQ2 enhance; HEK293 Kir2.1, FluxOR thallium flux fluorescence; activity over 3SD threshold, % at 10 µM; 1,200 tested, 2% active; AID 2345;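 active means fluorescence ratio rise of at least 3 SD above the vehicle-control mean, seen in both replicates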;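 further: 0% = vehicle mean plus 3 SD and 100% = vehicle minus no-stimulus blank window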
KCNQ2 W236L MoA: potentiates the retigabine-insensitive rat KCNQ2 W236L mutant channel; shares compounds with KCNQ2 enhance; CHO KCNQ2-W236L, automated patch clamp current; current increase over 3SD of negative controls (%), active compounds read high, % at 25 µM; 940 tested, 10% active; AID 2558;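 active means current increase at least 3 SD of the untreated controls above them in both duplicate recordings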
The depositor's hits bear a star; i = inactive; / = no result shown.

SMILES	KCNQ2 block	KCNQ2 enhance	Kir21 conf inh	HEK293 ctr	others
COc1ccc(CNCc2cccc(C)c2)cc1	i	0.68	/	/
CC1CN(C(=O)c2ccc(COc3ccc(C(C)C)cc3)o2)CC(C)O1 (stereo unspecified)	i	/	/	/
O=C(COc1ccc2ccccc2c1)NNC(=O)C(=O)Nc1ccccc1	i	12*	i	i	CHO-K1 Tl ctr=-5;KCNQ1 sel pot=-7;KCNQ2 pot conf=-10;Kir21 spec=-38;KCNQ2 W236L MoA=i
O=C(CC(=O)c1cc(Cl)ccc1O)c1ccccc1	i	5.3*	i	130%*	CHO-K1 Tl ctr=-5;KCNQ1 sel pot=-16;KCNQ2 pot conf=-3;Kir21 spec=-14;KCNQ2 W236L MoA=i
O=S(=O)(/C(=C/c1ccc(C(F)(F)F)cc1)c1nc2ccccc2[nH]1)c1ccccc1	-7.8*	-7.8	i	i
Cc1onc(-c2ccccc2)c1C(=O)Nc1ccncc1	i	1.9	/	/
CCC1COCCS(=O)(=O)N1Cc1ccc(C)cc1 (stereo unspecified)	i	1.2	/	/
CCOc1ccc(NS(=O)(=O)c2ccc(NC(C)=O)c(OC)c2)cc1	i	/	/	/
O=C(COC(=O)c1ccc(O)cc1)Nc1ccccc1[N+](=O)[O-]	i	1.1	/	/
Nc1cc(N)nc(SCC(=O)Nc2ccccc2N2CCOCC2)n1	i	1.1	/	/
CCOc1ccc(C(O)C(CN2CCOCC2)c2ccccc2)cc1 (stereo unspecified)	i	0.14	/	/
CCC(=O)N(C(=O)CC)N1CCN(c2ccncc2S(=O)(=O)N2CCCCC2)CC1	i	/	/	/
Cn1nnc2cc(C(=O)N3CCN(c4ccccn4)CC3)ccc21	i	/	/	/
CC(C)Cc1ccc(CN2CCCC(NC(=O)c3ccnn3C)C2)cc1 (stereo unspecified)	i	/	/	/
CN(C)CC/C=C1/c2ccc(F)cc2Sc2ccc(Cl)cc21	-5.8*	-5.8	i	i
CC(C)c1ccc(/C=N/n2c(COc3ccccc3)n[nH]c2=S)cc1	i	7.7*	i	i	CHO-K1 Tl ctr=-3;KCNQ1 sel pot=-45;KCNQ2 pot conf=9.0*;Kir21 spec=-15;KCNQ2 W236L MoA=i
O=[N+]([O-])c1cccc(-c2csc(Nc3ccccc3)n2)c1	i	0.15	i	i
O=C(NCCc1ccccc1)C1CCCN1C(=O)Nc1ccc(F)cc1 (stereo unspecified)	i	/	/	/
Cc1ccc(S(=O)(=O)Nc2ccccc2C(=O)N2CCCCC2C)c(C)c1NS(C)(=O)=O (stereo unspecified)	i	1.3	/	/
CCCCn1c2c(c(=N)c3ccccc31)CCC2	i	/	/	/
COc1cc(OC)cc(C(=O)NCCOC23CC4CC(CC(C4)C2)C3)c1	i	/	/	/
CCOCCn1c(=O)c2c(nc3n2CCN3c2ccc(CC)cc2)n(C)c1=O	i	0.08	/	/
CC1CCCC(C)N1/N=C/c1cc(Br)cc(Br)c1O (stereo unspecified)	i	/	/	/
O=S(=O)(/N=C/c1c(O)ccc2ccccc12)c1cccs1	i	5.8*	i	i	CHO-K1 Tl ctr=-7;KCNQ1 sel pot=-27;KCNQ2 pot conf=-16;Kir21 spec=-36
Cc1cc(C)c(NC(=O)CCCC(=O)O)c(Cl)c1	i	/	/	/
COc1ccc(C(=O)CCc2ccccc2)c(O)c1	i	/	/	/
CCCCC(O)(c1ccc(OC)cc1)C(CN1CCOCC1)c1ccccc1 (stereo unspecified)	i	0.75	/	/
COc1ccc(OCC(O)Cn2c(=N)n(Cc3ccccc3)c3ccccc32)cc1 (stereo unspecified)	i	/	46%*	i
